MazF activator: activators of E. coli MazEF toxin-antitoxin RNase, primary screen, biochemical, fluorescence, uHTS; FAM/BHQ RNA-DNA oligo cleavage fluorescence, 5 h; activation, % at 20 µM; 0.32% of 350,000 active; AID 504720, 2011; in the data active = activation above about 50%
Autofluor counter: flagged as autofluorescent in microsphere protease counterscreen; compound autofluorescence counterscreen, microsphere flow cytometry; active compounds read high; fluorescence intensity (concentration not given with the values); 3.1% of 360,000 active; AID 624483; in the data active = fluorescence intensity above about 16000; inconclusive = no clear call, values can overlap the other calls
BoNT A protease: BoNT/A light chain protease inhibitors, primary screen, biochemical, flow cytometry, MLPCN library. Botulinum neurotoxin type A light chain protease (Clostridium botulinum A str. ATCC 3502). multiplex microsphere protease substrate cleavage. inhibition, % at 10 µM. 0.17% of 360,000 active. AID 588499, 2011; also: plate controls were buffer without enzyme for full effect and enzyme alone for no effect
BoNT-F LC inh: BoNT/F light chain protease inhibitors, primary screen, biochemical, flow cytometry, MLPCN library; Botulinum neurotoxin type F light chain protease (Clostridium botulinum); Multiplex microsphere protease cleavage assay; inhibition, % at 10 µM; 0.22% of 360,000 active; AID 588497, 2011; in the data active = inhibition above about 35%, passing the limit was not always enough; inconclusive = no clear call, values can overlap the other calls; also: plate controls were buffer without enzyme for full effect and enzyme alone for no effect
Anthrax LF inh2: Bacillus anthracis LF protease inhibitors, primary screen, biochemical, multiplex microsphere, MLPCN library; Lethal factor (Bacillus anthracis), P15917; inhibition, % at 10 µM; 0.12% of 360,000 active; AID 588501, 2011; multiplex microsphere protease cleavage assay; also: plate controls were buffer without enzyme for full effect and enzyme alone for no effect
Active calls of the source: *; i = inactive; ? = inconclusive; nt = no result shown. Hits are enriched below; roughly 3.6% of the tested compounds scored in any of these assays. Rule as the data show it, unless noted: active = inhibition above about 30%; inconclusive = no clear call, values can overlap the other calls; inactive = below that.

SMILES	MazF activator	Autofluor counter	BoNT A protease	BoNT-F LC inh	Anthrax LF inh2
CC1=C(C(=O)N2CCCCCC2)CC(CC(=O)NC2CCCC2)C(=O)N1Cc1ccc(C(C)(C)C)cc1 (stereo not given)	nt	6351	-1	-7	-1
COc1ccccc1OCC(=O)Nc1ccc(Cl)cc1C(=O)c1ccccc1	-4	23660*	-2	-1	-3
CCOC(=O)Cc1csc(NC(=O)CSc2nnc3ccccn23)n1	6	2527	-1	-8	-2
Cc1ccc(CNC(=O)CN2C(=O)C3(OCCCO3)c3ccccc32)cc1	4	11499	38*	40*	-21
O=C(CCCN1C(=O)C(=Cc2ccc3c(c2)OCO3)SC1=S)Nc1ccc(C(=O)O)c(O)c1	nt	3820	1	3	0
COc1ccccc1NS(=O)(=O)c1cc(NC(=O)CCc2nc3ccccc3c(=O)[nH]2)ccc1C	-6	5271	0	-2	-2
O=C(Oc1c(CN2CCOCC2)cc(Cl)c2cccnc12)c1ccccc1Cl	-2	4442	-3	-1	-1
CCCC(=O)Nc1ccccc1NC(=O)CCC	-6	4052	0	6	-5
Cn1c(=O)c(C(=O)c2ccccc2)nc2ccccc21	0	2379	1	-6	0
C[C@H]1CN(Cc2ccccc2)C(=O)[C@@H]1CC(=O)Nc1ccccc1	2	3570	0	5	-3
CCN1/C(=C/C=C/c2sc3ccccc3[n+]2CC)Sc2ccccc21	-457	1601	32*	-159	-192
CCOCCCNC(=O)c1[nH]c(C)c(C(C)=O)c1C	-1	3431	0	-1	2
CC(C)(C)OC(=O)N1CC(O)CC1C(=O)OCC(=O)c1ccc(Cl)cc1 (stereo not given)	5	20684*	7	8	-4
CCCCCCNC(=O)O[C@H]1C[C@@H]2C(=O)N(c3ccccc3)C(=O)[C@@H]2[C@@H]2CN(S(=O)(=O)c3ccc(C)cc3)C[C@]12O	-11	8210	1	1	9
c1ccc(CNc2ncnc3c2cnn3-c2ccccc2)cc1	17	16180*	0	-6	-2
N=c1n(CCN2CCOCC2)c2ccccc2n1Cc1ccccc1Br	6	19620*	0	-1	-1
C[C@H](CO)N1C[C@H](C)[C@@H](CN(C)Cc2ccc3c(c2)OCCN3C)OCc2cnnn2CCCC1=O	-15	3738	0	-8	-10
CC1CCC(NC(=O)CN2CCN(S(=O)(=O)c3ccc(Br)s3)CC2)CC1 (stereo not given)	3	2996	0	0	-1
CC1=C(C(=O)N(C)C)CC(CC(=O)NC2CCCC2)C(=O)N1CCC1=CCCCC1 (stereo not given)	9	3785	0	-6	-4
COc1ccc(OC(=O)N(C)C[C@H]2OCc3cn(nn3)CCCC(=O)N([C@H](C)CO)C[C@@H]2C)cc1	2	3036	-1	-1	-6
O=C(Cc1cccc(NC(=O)C2CCCN(C(=O)C3CCCCC3)C2)c1)Nc1ccc(C(=O)N2CCOCC2)cc1 (stereo not given)	6	3838	0	-1	-1
Cc1ccc2nc(SCC(=O)Nc3ccc(C)c(Cl)c3)nc(=O)n2c1	74*	6133	-2	-11	-1
CCCCNC(=O)C1c2ccccc2OCC(=O)N1CC(F)(F)F (stereo not given)	nt	4191	1	1	-5
CCc1cccc(CC)c1NC(=O)COC(=O)/C(C#N)=C/c1ccc(OC)cc1	124*	2139	1	-2	0
O=S(=O)(Nc1cc(Cl)cc(Cl)c1)N1CCOCC1	-1	5816	-3	-13	-6
COc1ccc2ccccc2c1C1CC(=O)N2CN(C)CSC2=C1C#N (stereo not given)	-1	20088*	?	-1	1
CC(C)C(=O)Nc1ccc2c(c1)nc(CCN1CCN(C)CC1)n2C	-2	24142*	-2	-5	-2
COC(=O)C(NC(=O)c1ccccc1)c1ccccc1 (stereo not given)	12	25637*	-4	-5	1
CCOc1ccc(NC(=O)C2CCN(C(=O)NCc3ccccc3)CC2)cc1	2	22864*	2	0	-2
CC(C)c1cc(C(N)=O)c(NC(=O)C2CCC2)s1	-10	21955*	1	4	0

Screening data (PubChem)
